Compound activity (PubChem BioAssay)
S1P2 antag: S1P2 (human) receptor antagonism | O95136 | cell-based S1P2 antagonist assay, inhibition at 5 uM | inhibition, % at 5 µM | 97,000 compounds, 0.21% hits | AID 736; in the data active means inhibition above about 45%;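 further: CRE beta-lactamase reporter cells expressing human S1P2 stimulated with S1P; 0% = agonist at EC80 alone and 100% = agonist plus reference antagonist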
Target sequence (O95136 whole entry, looked up): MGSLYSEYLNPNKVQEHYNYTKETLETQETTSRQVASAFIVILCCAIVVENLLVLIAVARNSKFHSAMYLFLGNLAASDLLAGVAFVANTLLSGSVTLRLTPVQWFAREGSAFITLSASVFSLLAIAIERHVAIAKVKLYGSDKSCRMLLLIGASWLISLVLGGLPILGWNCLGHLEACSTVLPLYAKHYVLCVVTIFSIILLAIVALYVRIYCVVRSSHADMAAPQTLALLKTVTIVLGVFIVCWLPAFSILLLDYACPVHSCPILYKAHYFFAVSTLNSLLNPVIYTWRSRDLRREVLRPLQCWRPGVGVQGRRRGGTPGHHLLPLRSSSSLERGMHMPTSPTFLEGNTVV
GALR2 agonist: GALR2 (human) receptor agonism. O43603. GALR2-expressing cells, agonist activation read-out. activation, % (concentration not given with the values). 140,000 compounds, 0.48% hits. AID 803; in the data active means activation above about 5%, passing the limit was not always enough;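 further: 0% = vehicle buffer wells and 100% = reference agonist at full effect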
S1P2 ag: S1P2 (human) receptor agonism; S1P2-expressing cell line, agonist reporter read-out; 97,000 compounds, 0.46% hits; activation, % at 4.5 µM; in the data active means activation above about 16%;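 further: 0% = vehicle low control and 100% = maximal reference agonist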
GALR2 antag: blocks the human galanin receptor 2; GALR2-expressing cells, antagonist mode; inhibition, % at 4 µM; 140,000 compounds, 0.39% hits; in the data active means inhibition above about 27%;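 further: cells stimulated with galanin 1-16 at roughly its EC80; 0% = agonist challenge control and 100% = basal control without agonist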
GALR2 ag confirm: confirmation of human galanin receptor 2 (GALR2) agonists. shares compounds with GALR2 agonist. GALR2-expressing cells, agonist activation. activation, % at 5.6 µM. 460 compounds, 10% hits. AID 864; in the data active means activation above about 8.4%;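 further: 0% = buffer-only vehicle wells and 100% = full reference agonist response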
BLA activ ctr: activates beta-lactamase reporter in GALR2 agonist counterscreen; shares compounds with GALR2 agonist; 460 compounds, 10% hits; CHO NFAT-bla reporter, beta-lactamase FRET activation; AID 865; activation, % at 5.6 µM;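 active means activation above the screen-wide mean activation plus 3 SD, cut at about 8% in these data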;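 further: 0% = DMSO with PBS wells and 100% = thapsigargin positive control wells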
An asterisk follows results filed as active; · = not tested or not shown. Only some compounds are listed: those with a hit (about 1.2% of all), similar ones and a draw of the others.

SMILES	S1P2 antag	GALR2 agonist	S1P2 ag	GALR2 antag	GALR2 ag confirm	BLA activ ctr
O=C1N/C(=C\c2ccc(N3CCOCC3)c(F)c2)C(=O)N1Cc1ccccc1	-7.3	-1.3	-4.0	-4.1	·	·
c1ccc(C2=Nn3c(nnc3-c3n[nH]c4c3CCC4)SC2)cc1	1.6	-1.5	-10.7	-5.0	·	·
O=C(Cn1c(COc2ccccc2)nc2ccccc21)Nc1cc(Cl)ccc1Cl	·	10.1*	·	1.3	3.7	5.4
Cc1ccc(S(=O)(=O)Cn2nnnc2C(c2ccccc2)N2CCN(c3ncccn3)CC2)cc1 (configuration not stated)	-6.0	0.2	-7.5	-1.0	·	·
CCCN(CCC)c1nc(NC2CCN(C(=O)OCC)CC2)nc(OC)n1	-0.3	-0.1	2.9	-30.8	·	·
CC1(C)CC(=O)C(C=Nc2ccc3[nH]ncc3c2)=C(O)C1	23.5	-1.8	-4.8	7.4	·	·
Cc1cc(C(=O)CSc2nnnn2C)c(C)n1-c1ccc2c(c1)OCCO2	9.2	-0.3	-3.6	-7.9	·	·
Fc1c(F)c(C(F)(F)F)c(F)c(F)c1N/N=C\c1cccs1	5.2	31.4*	-0.4	1.1	6.7	5.8
O=C(NCC(=O)N(c1ccc(F)cc1)C(C(=O)NCC1CCCO1)c1ccccc1)c1ccco1 (configuration not stated)	16.1	-0.9	-0.8	-1.2	·	·
N#C/C(=C\c1ccc(-c2ccc(C(=O)O)cc2)o1)C(=O)NCC1CCCO1 (configuration not stated)	·	-0.7	·	-0.2	·	·
CCOC(=O)c1c(C)n(C)c2cc(-c3cccc(C(F)(F)F)c3)c(O)cc12	·	-0.4	·	6.0	·	·
COc1ccc(C2c3c(-c4cc(Cl)c(C)cc4O)n[nH]c3C(=O)N2Cc2cccnc2)cc1OC (configuration not stated)	-9.7	2.0	-1.1	-3.4	·	·
COc1ccccc1N1CCN(C(CNS(=O)(=O)c2ccccc2)c2cccnc2)CC1 (configuration not stated)	-49.4	10.3	-0.8	-6.4	0.1	-1.6
Cc1ccc(S(=O)(=O)N2CC3(C)CN(S(=O)(=O)c4ccc(C)cc4)CC(C)(C2)C3O)cc1 (configuration not stated)	·	5.0*	·	9.8	·	·
Cc1ccc(N(CC(O)CON=C2c3ccccc3-c3ccccc32)S(C)(=O)=O)cc1 (configuration not stated)	0.5	-0.3	-4.4	-16.8	·	·
Cc1cc(C(=O)N/N=C/c2cc(Cl)cc([N+](=O)[O-])c2O)c2ccccc2n1	·	-1.6	·	-12.9	·	·
COC(=O)C1CCN(C(=O)COC(=O)Cn2cnnn2)CC1	5.8	159.5*	-3.0	-6.7	-0.8	0.1
CCOC(=O)C1=C(O)/C(=C/c2cc(OC)c(OC)c(OC)c2)SC1=Nc1ccc(OC)cc1	-20.0	-1.7	37.4*	-10.9	·	·
Cc1ccc2nc3c(cc(C(=O)NCC4CCCO4)c(=N)n3CCCOC(C)C)c(=O)n2c1 (configuration not stated)	-5.0	9.9	5.0	-11.7	0.7	3.2
O=C(CSc1nc2ccccc2s1)NCCOc1ccc(Cl)cc1	-7.1	-3.0	-5.2	2.9	·	·
COc1ccc(CCn2c(N)c(C(=O)NCc3ccco3)c3nc4ccccc4nc32)cc1	·	1.0	·	4.5	·	·
COC(=O)C1=CNC=C(C(=O)OC)C1c1ccccc1Cl	1.1	9.4	6.9	1.3	1.0	2.7
O=S(=O)(NCC(c1cccnc1)N1CCN(c2ccccc2)CC1)c1cc(F)ccc1F (configuration not stated)	-19.7	-0.7	-1.2	-0.1	·	·
Cc1nnc(SCC(=O)c2cc(C)n(-c3ccc4c(c3)OCO4)c2C)s1	-4.5	10.3	-5.2	-7.8	-0.9	-1.5
Cc1cccc2cc3c(NC(=O)c4ccccn4)nn(C)c3nc12	-6.3	8.4	13.9	16.2	3.3	6.9
SMILES	S1P2 antag	GALR2 agonist	S1P2 ag	GALR2 antag	GALR2 ag confirm	BLA activ ctr
Cc1noc(C)c1COc1cccc(C(=O)Nc2ccc(OCc3ccccc3)cc2)c1	10.7	-3.2	-9.5	7.0	·	·
CS(=O)(=O)N(CC(=O)N1CCC(C(N)=O)CC1)c1ccc(Oc2ccccc2)cc1	·	-1.5	·	7.8	·	·
CCOC(=O)c1sc2nccc(N(C)C)c2c1N=CNOCc1ccccc1	-2.8	3.5	6.1	-13.9	·	·
COC(=O)c1cc2ccsc2n1CC(=O)Nc1cc(C)cc(C)c1	-5.2	9.6	-1.6	0.0	1.5	-1.9
COC(=O)CN1C(=O)C2(OCCCO2)c2ccccc21	15.6	-0.7	-2.3	3.5	·	·
CC(=O)c1nn(-c2ccccc2)cc1C(=O)c1ccc(Br)cc1	·	9.4*	·	-3.8	5.9	1.1
CCC(C)C1NC(=S)N(C2CCCCC2)C1=O (configuration not stated)	-19.4	0.3	-3.9	8.8	·	·
O=C(COC(=O)Cc1ccsc1)Nc1ccc(Cl)c(S(=O)(=O)N2CCOCC2)c1	·	-1.2	·	4.5	·	·
N#Cc1c(-c2ccccc2)cc(-c2ccco2)c(C#N)c1N	-34.8	9.6	10.9	-5.7	7.7	10.7*
CCC(=O)NNc1ncnc2ccccc12	·	-1.9	·	-2.6	·	·
O=C(COC(=O)c1cc(-c2cccc3ccccc23)nc2ccccc12)NC1CCS(=O)(=O)C1 (configuration not stated)	·	0.2	·	7.4	·	·
CCOC(=O)C1CSC(CC(=O)Nc2ccc(Cl)c(Cl)c2)C(=O)N1 (configuration not stated)	2.3	-0.6	-2.2	10.6	·	·
NC(CC(=O)OC1CCCCC1)C(=O)OC1CCCCC1 (configuration not stated)	9.1	8.3	1.9	-3.4	-1.0	-0.7
c1ccc(-c2cn3nc(-c4ccccc4)c(-c4ccccc4)nc3n2)cc1	31.4	9.0	-0.5	18.5	1.7	0.1
CCCCC(=O)Nc1ccc(NC(=O)c2ccccc2[N+](=O)[O-])cc1OC	·	-1.2	·	8.0	·	·
CCCCCCn1c2c(c(=N)c3c1CCC3)CCC2	0.2	-1.5	-4.7	-2.9	·	·
COc1ccc(CCN2CCC(Nc3nc4ccccc4n3Cc3ccc(F)cc3)CC2)cc1	·	24.9*	·	1.9	17.9*	3.0
CCN(CC)c1ccc2cc(C=O)c(=O)oc2c1	-4.1	2.4	6.8	0.4	·	·
O=S(=O)(c1cccc(C(F)(F)F)c1)N1CCN(c2ccccc2)CC1	0.6	12.0*	-2.6	-8.6	-0.7	-2.7
COc1ccc(C(=O)c2sc(Nc3cccc(OC)c3)c(C(=O)Nc3cccc(C)c3C)c2N)cc1	5.5	16.2*	-2.0	9.0	0.9	-0.2
Cc1nn(C)c(C)c1/C=N/NC(=O)CCn1cc([N+](=O)[O-])cn1	·	91.8*	·	-5.4	-0.9	-1.0
COc1ccc(CCn2c(N)c(C(=O)NCc3ccco3)c3nc4ccccc4nc32)cc1OC	-16.2	12.0*	15.6	3.7	4.0	9.9*
COC(=O)c1ccc(-n2nnnc2SC)cc1	8.7	15.0*	-4.8	11.8	-0.2	2.0
S=C1NC(c2ccccc2)N2C(=S)NC(c3ccccc3)N12 (configuration not stated)	-14.8	12.3*	-3.4	-3.7	-0.3	-0.3
CCOC(=O)N1CCN(C(=O)c2ccc3c(=O)n(CCc4ccccc4)c(=S)[nH]c3c2)CC1	6.8	10.8	-3.7	-11.6	0.3	0.1
O=C(O)CCCC(=O)NS(=O)(=O)c1ccc(Cl)cc1	-19.2	-2.2	-5.0	2.8	·	·
CC1CCN(Cc2c(C#N)c3ccccc3n2C)CC1	·	0.6	·	12.6	·	·
